From PubChem
MEKK3 PB1 HTS = MEKK3-MEK5 PB1 interaction, increase or decrease; bead-based flow cytometry, Alexa488-MEK5 binding to MEKK3; actives lie on both sides; 0 = blocked by unlabeled MEK5, 100 = vehicle; binding response (% of control), % at 10 µM; hit rate 1.4% among 290,000; AID 1529;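 active = binding response more than 3 SD above or below the average of its plate-row segment, actives on both sides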;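 also: Alexa488 bead fluorescence after subtracting the streptavidin-only scavenger bead signal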
Target sequence (Q99759 whole entry, looked up): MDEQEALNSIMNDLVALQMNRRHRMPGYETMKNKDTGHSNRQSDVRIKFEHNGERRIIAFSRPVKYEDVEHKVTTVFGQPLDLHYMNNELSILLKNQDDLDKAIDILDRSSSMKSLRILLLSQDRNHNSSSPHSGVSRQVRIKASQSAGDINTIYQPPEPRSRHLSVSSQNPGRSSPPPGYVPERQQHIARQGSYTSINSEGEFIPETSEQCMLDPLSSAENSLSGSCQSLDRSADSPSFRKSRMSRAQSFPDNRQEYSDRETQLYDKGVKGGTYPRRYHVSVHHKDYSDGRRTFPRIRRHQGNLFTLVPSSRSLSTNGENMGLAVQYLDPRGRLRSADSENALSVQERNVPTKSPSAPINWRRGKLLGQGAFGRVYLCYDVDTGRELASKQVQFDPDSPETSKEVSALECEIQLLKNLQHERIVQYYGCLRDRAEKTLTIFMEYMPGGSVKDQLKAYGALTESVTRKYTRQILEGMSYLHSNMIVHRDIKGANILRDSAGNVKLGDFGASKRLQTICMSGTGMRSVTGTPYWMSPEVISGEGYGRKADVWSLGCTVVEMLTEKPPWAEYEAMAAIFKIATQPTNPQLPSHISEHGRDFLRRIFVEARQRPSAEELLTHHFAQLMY
MEKK2 WT-MEK5 = raises or lowers MEK5 binding to wildtype human MEKK2 PB1 domain; AID 1531; hit rate 1.1% among 290,000; bead flow cytometry, Alexa488-MEK5 binding to MEKK2 WT; actives lie on both sides; Q9Y2U5; binding response (% of control), % at 10 µM; in the data active = binding response below about 67% or above about 130%
Beta2AR agonist = agonists of human beta-2 adrenergic receptor inducing internalization; P07550; Am2.2-beta2AR cells, FAP receptor internalization, flow cytometry; response, % (concentration not given with the values); hit rate 0.43% among 340,000; AID 504454;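 active = response above a set limit, near 3 SD of response in nonfluorescent compounds, cut at about 42% in these data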
GRK2 inh = blocks RNA aptamer binding to human GRK2; bead flow cytometry, FAM-aptamer displacement from GRK2; inhibition of aptamer binding, % at 10 µM; P25098; hit rate 0.59% among 330,000;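 active = inhibition of aptamer binding above 40%, roughly 3 SD of noise, on plates passing a quality check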;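 also: median bead fluorescence of bound FAM aptamer so fluorescent compounds give negative values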
MEKK2 mut-MEK5 = signal of MEK5 binding to mutant human MEKK2 PB1 domain | AID 1530 | hit rate 0.35% among 290,000 | bead flow cytometry, Alexa488-MEK5 binding to MEKK2 mutant | percent response, % at 10 µM; in the data active = percent response above about 24%, passing the limit was not always enough
MEKK2wt confirm = raises or lowers MEK5 binding to wildtype human MEKK2, retest | shares compounds with MEKK3 PB1 HTS | bead flow cytometry, Alexa488-MEK5 binding to MEKK2 WT; actives lie on both sides | binding response (% of control), % at 10 µM | hit rate 2.4% among 5,900 | AID 1892; in the data active = binding response below about 16% or above about 210%; inactive = in between
MEKK2mut confirm = signal of MEK5 binding to mutant human MEKK2, retest; shares compounds with MEKK3 PB1 HTS; hit rate 2% among 5,900; AID 1893; percent response, % at 10 µM; bead flow cytometry, Alexa488-MEK5 binding to MEKK2 mutant; in the data active = percent response mostly above about 71%, no sharp cut-off; inactive = mostly below about 38%;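 also: higher means compound restores mutant binding toward wildtype level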
MEKK3 confirm = confirmation of inhibitors of MEK5 binding to human MEKK3 | shares compounds with MEKK3 PB1 HTS | bead flow cytometry, Alexa488-MEK5 binding to MEKK3; active compounds read low | binding response (% of control), % at 10 µM | hit rate 1.8% among 5,900 | AID 1894;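 active = binding response below 72% of control, or above a set upper limit, though filed actives all read lower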;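 also: 100% = DMSO only wells and 0% = binding blocked by excess unlabeled MEK5; lower values mean stronger disruption of MEK5 binding to MEKK3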
* marks the source's active call; other numbers are inactive results; nt = not tested or not shown; [ ] = dose if it differs, or a comment. In the library only some 2.9% were active in any assay of this set; here they are far more common.

SMILES	MEKK3 PB1 HTS	MEKK2 WT-MEK5	Beta2AR agonist	GRK2 inh	MEKK2 mut-MEK5	MEKK2wt confirm	MEKK2mut confirm	MEKK3 confirm
Cc1cccc(Nc2nnc(-c3ccc(N4CCOCC4)c([N+](=O)[O-])c3)c3ccccc23)c1	131*	100	10	2	0	88	-10	97
CC(/C=C/c1ccccc1)=N/NC(=O)c1nc2nc(C)cc(C)n2n1	130*	117	-7	0	1	97	0	100
CC1C(=O)N2CCCc3cc(NC(=O)C(=O)NCCCc4ccccc4)cc1c32 (configuration not stated)	nt	nt	0	4	nt	nt	nt	nt
CCN1C(=O)C(CC(=O)Nc2ccc(F)cc2)N(Cc2ccco2)C1=S (configuration not stated)	104	99	0	3	3	nt	nt	nt
CC(=O)c1ccc(N(CC(=O)NC2CCCC2)C(=O)c2csnn2)cc1	97	99	10	0	-6	nt	nt	nt
COC(=O)c1c(NC(=O)c2nc3ccccc3s2)sc2c1CC(C)(C)NC2(C)C	108	210*	-5	0	69*	186	42	110
Cc1ccc([N+](=O)[O-])cc1N(CC(=O)NC1CCCC1)S(C)(=O)=O	73*[inhibitor]	75	5	0	-7	103	-2	104
Cc1cc(/C=C2/SC(=O)N(CC(=O)N3CCOCC3)C2=O)c(C)n1-c1ccccc1F	148*	105	-1	0	0	103	-8	98
CCCCNC(=O)C1CCCN1C(=O)NC1CCCCC1 (configuration not stated)	2.0*[inhibitor]	3.0*[inhibitor]	0	5	0	96	-6	98
O=C(NCCc1ccccc1)C(=O)c1c[nH]c2ccccc12	104	99	3	2	4	nt	nt	nt
CC(=O)c1cc2c(cc1N/C(=N/S(=O)(=O)c1ccccc1)c1ccc(Cl)cc1)OCO2	129*	102	2	2	0	96	-4	100
CCCCCCCCCCCCCCCCn1cc[n+](C)c1	113	213*	8	0	76*	148	17	100
Cc1ccc(N(Cc2cc3ccc(C)cc3[nH]c2=O)C(=O)c2ccco2)c(C)c1	132*	117	-6	3	22	102	5	107
O=C(NCC(c1cccs1)N1CCOCC1)c1ccc(OCc2ccccc2)cc1 (configuration not stated)	nt	nt	-5	3	nt	nt	nt	nt
CCOC(=O)c1cccc(-n2c(C)nc3ccccc3c2=O)c1	102	105	-5	2	3	nt	nt	nt
Cc1nnc(N2CCOCC2)c2nn(-c3ccccc3)c(C)c12	114	105	-6	0	3	nt	nt	nt
COc1c2occc2c(OC(C)=O)c2c(=O)cc(C)oc12	80*[inhibitor]	79	0	0	49*	98	-5	100
O=C(Cc1cccc(C(F)(F)F)c1)Nc1cc(S(=O)(=O)N2CCOCC2)ccc1N1CCCC1	nt	nt	-5	2	nt	nt	nt	nt
Cc1ccc(C(C)C)c(OCCNCCc2ccccc2)c1	112	160*	26	0	9	98	-4	99
O=c1c2sccc2nc(SCc2ccc([N+](=O)[O-])cc2)n1Cc1ccccn1	63*[inhibitor]	96	-13	3	1	100	-1	104
Cn1ccnc1C(=O)C1CCCN(Cc2cn[nH]c2-c2ccc(-c3ccccc3)cc2)C1 (configuration not stated)	116	148*	-5	0	30	109	2	99
CNS(=O)(=O)c1ccc2c(c1)oc(=O)c1cc(S(=O)(=O)NC)ccc12	101	92	3	3	-4	nt	nt	nt
COc1ccc(S(=O)(=O)N(C)C[C@H]2Oc3c(NC(=O)NC(C)C)cccc3C(=O)N([C@H](C)CO)C[C@@H]2C)cc1	nt	nt	-6	0	nt	nt	nt	nt
Cc1cccc(OCC(=O)Nc2ccccc2C(=O)N2CCOCC2)c1	130*	108	1	0	1	97	-1	98
COc1ccccc1CNC(=O)COC(=O)c1cc2ccccc2o1	nt	nt	-29	0	nt	nt	nt	nt
SMILES	MEKK3 PB1 HTS	MEKK2 WT-MEK5	Beta2AR agonist	GRK2 inh	MEKK2 mut-MEK5	MEKK2wt confirm	MEKK2mut confirm	MEKK3 confirm
CCS(=O)(=O)c1nc(S(=O)(=O)c2ccc(Cl)cc2)c(N2CCc3ccccc3C2)s1	135*	102	-10	3	0	100	3	103
CCCOc1ccc(-c2nn(-c3ccccc3)cc2/C=C2\SC(N)=NC2=O)cc1C	129*	96	4	6	-2	94	-1	104
CCOc1ccccc1/C=C/c1onc(C)c1S(=O)(=O)N1CCC(C(=O)NC(C)C)CC1	100	95	10	0	3	nt	nt	nt
CCc1c(C(=O)NN2C(=O)C3CCCCC3C2=O)csc1C (configuration not stated)	100	97	-8	0	-2	nt	nt	nt
CCS(=O)(=O)N1CCN(c2ccc([N+](=O)[O-])c(NC(C)c3ccccc3)c2)CC1 (configuration not stated)	103	102	14	2	5	nt	nt	nt
Cc1ccc(C)n1-c1ccc(-c2ccnc(N)n2)cc1	147*	112	9	nt	14	104	5	100
O=C(OCCNc1nc(-c2ccccc2)nc2ccccc12)c1cccnc1	92	99	0	0	-1	nt	nt	nt
O=C1N=C(N2CCCC2)S/C1=C\C=C\c1ccccc1	103	105	-6	0	4	nt	nt	nt
CCOC(=O)C1=C(C)NC2=C(C(=O)CC(c3cccs3)C2)C1c1cccs1 (configuration not stated)	72*[inhibitor]	79	7	0	3	96	0	101
COc1cc(CCC(=O)OCC(=O)Nc2nc(C)c(Cl)cc2Cl)cc(OC)c1OC	102	12*[inhibitor]	-2	1	-32	95	-10	97
O=C(NCCCN1CCc2ccccc2C1)C1CCN(c2nnc(-n3cccc3)s2)CC1	115	219*	-15	0	55*	186	62	113
O=C(Nc1ccccc1)c1cccc(C(F)(F)F)c1	144*	108	3	3	1	104	1	105
COC(=O)c1sccc1NC(=O)Nc1ccc(C(C)=O)cc1	102	103	0	2	2	nt	nt	nt
Cc1cc(C)n(CC(=O)NNC(=O)c2ccc(S(C)(=O)=O)cc2)n1	nt	nt	-1	4	nt	nt	nt	nt
Clc1ccccc1Cc1noc(CN2CCCCC2c2ccccn2)n1 (configuration not stated)	99	93	3	0	-4	nt	nt	nt
